The sample as a whole holds a higher share of hits than the screen did.
IL-1B inflam inh: blocks inflammasome-driven IL-1 beta release | THP-1 LPS/ATP IL-1B secretion, AlphaLISA, 16 h; active compounds read low | activity change, % at 57.5 µM | AID 743279 | hit rate 4.7% among 360,000; in the data active means activity change below about -50%; inconclusive means mostly about -30% to -49%
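Secreted IL-1B measured by AlphaLISA bead assay after 16 h compound exposure of THP-1 cells; compounds (final up to 57.5 uM) added 1 h before LPS (250 ng/mL) and ATP (1.25 mM) stimulation; lower signal means less secretion.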
HT1080-NT tox: kills 2HG-producing HT-1080-NT fibrosarcoma cells; HT-1080-NT fibrosarcoma viability, CellTiter-Glo ATP luminescence, 48 h; Potency, µM (highest dose often 46.1 µM), for inactives: at the top dose activity, negative = less viability, usual class: cytotoxic; hit rate 1.6% among 360,000;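 further: NT is the 2HG producing partner of a matched IDH1 knockdown line; potency means the concentration at half of the fitted maximal effect; 0% = DMSO-treated cells and -100% = media-only wells without cells; nearly all actives have a fitted effect of over 55% in size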
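Viability of the 2HG-overproducing fibrosarcoma line after 48 hours of compound exposure at 37 degrees C was determined by luminescence with CellTiter-Glo, and concentration-effect curves were then fitted and categorized.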
TDP1 cell noCPT: qHTS for Inhibitors of human tyrosyl-DNA phosphodiesterase 1 (TDP1): qHTS in cells in absence of CPT; DT40 Tdp1-/- hTDP1 cells, no CPT, ATP luminescence, 48 h; Potency, µM (highest dose often 46.2 µM), for inactives: at the highest dose activity change, negative = growth inhibition, usual class: inhibitors; hit rate 15% among 420,000; AID 686978, 2013; further: potency means the concentration at half of the fitted maximal effect; nearly all actives have a fitted effect of over 55% in size
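Camptothecin absent (DMSO only). Human TDP1-complemented DT40 knockout cells, 400 cells/well, 37 °C for minimum 48 hr; ATP measured via CellTiter-Glo, 30 min dark incubation, luminescence.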
12-LOX inh: ALOX12 (human) lipoxygenase inhibition | P18054 | hit rate 1.1% among 580,000 | Potency, µM (titrated, usually from 108 µM), without a hit: top-dose activity change, negative = inhibition, hits mostly inhibitors | AID 1671190 | purified 12hLO, xylenol orange hydroperoxide absorbance; further: potency means the concentration at half of the fitted maximal effect
Target sequence (P18054 whole entry, looked up): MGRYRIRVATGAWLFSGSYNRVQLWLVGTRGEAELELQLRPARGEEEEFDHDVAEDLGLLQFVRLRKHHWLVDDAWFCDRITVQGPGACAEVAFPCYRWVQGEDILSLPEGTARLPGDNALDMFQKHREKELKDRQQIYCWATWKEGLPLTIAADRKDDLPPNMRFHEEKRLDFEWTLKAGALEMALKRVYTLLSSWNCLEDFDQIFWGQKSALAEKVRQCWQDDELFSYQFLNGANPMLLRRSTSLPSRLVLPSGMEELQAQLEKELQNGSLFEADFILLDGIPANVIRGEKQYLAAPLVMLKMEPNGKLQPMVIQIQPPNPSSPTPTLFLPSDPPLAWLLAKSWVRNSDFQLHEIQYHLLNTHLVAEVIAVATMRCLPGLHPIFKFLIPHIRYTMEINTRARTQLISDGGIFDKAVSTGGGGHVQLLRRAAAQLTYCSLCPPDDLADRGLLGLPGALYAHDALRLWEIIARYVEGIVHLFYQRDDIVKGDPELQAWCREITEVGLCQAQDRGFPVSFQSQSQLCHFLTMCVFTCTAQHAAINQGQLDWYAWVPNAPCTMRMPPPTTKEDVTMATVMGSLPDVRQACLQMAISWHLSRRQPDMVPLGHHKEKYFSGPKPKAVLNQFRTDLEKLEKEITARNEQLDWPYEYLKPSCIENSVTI
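Purified human 12hLO (150 nM final) in 25 mM Hepes, 0.01% Triton X-100, pH 7.0 was preincubated 15 min at room temperature with compound. Then 40 uM arachidonic acid was added, 30 min. Hydroperoxide was read by Fe-XO absorbance ratio 573/405 nm.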
TDP1 cell CPT: DT40-hTDP1 cell growth loss with CPT | chicken DT40 Tdp1-/-;hTDP1 cells + 20 nM CPT, ATP luminescence, 48 h | Potency, µM (highest dose often 46.2 µM), inactives show at the highest dose activity change, negative = growth inhibition, actives largely listed as inhibitors | hit rate 12% among 420,000 | AID 686979; further: potency means the concentration at half of the fitted maximal effect; nearly all actives have a fitted effect of over 55% in size
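Chicken DT40 Tdp1-/- cells stably complemented with human TDP1 were seeded at 400 cells/well in medium containing 20 nM camptothecin, exposed to pin-transferred compounds, and grown at 37 °C for at least 48 hr. Viability was read as ATP luminescence.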
HT1080 IDH1KD tx: toxicity to HT-1080 IDH1 knockdown cells (counter line) | HT-1080 IDH1 knockdown viability, ATP luminescence, 48 h | Potency, µM (titrated, usually from 46.1 µM), inactives show at the highest dose activity, negative = toxicity, actives largely listed as cytotoxic | hit rate 2% among 360,000;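 further: potency means the concentration at half of the fitted maximal effect; 0% = DMSO wells and -100% = cell-free medium wells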
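CellTiter-Glo luminescence after 48 h compound exposure at 37 degrees C of IDH1-knockdown HT-1080 cells in 5% FBS RPMI. %Activity scaled between DMSO wells and cell-free media wells, with curves fitted and assigned curve classes.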
Starred values were filed as active, the others as inactive; u = inconclusive; x = not tested or not shown; [ ] = remark or other dose. Unless noted, the call rests on the fitted dose curve; in most records, active means well fitted curve in the direction sought with a large enough effect; inconclusive means small, poorly fitted or top-dose-only effect, or another doubt; inactive means no such curve, though single readings can be large; an effect the other way counts as inactive or inconclusive. Unless noted, on the % scale 0 is the no-effect control and ±100 the full control effect.

SMILES	IL-1B inflam inh	HT1080-NT tox	TDP1 cell noCPT	12-LOX inh	TDP1 cell CPT	HT1080 IDH1KD tx
NC(=O)C1CCCN1C(=O)c1nn(-c2ccccc2)c(=O)c2ccccc12 (centres undefined)	x	x	x	22.5%	x	x
O=C(O)CC1CCC(=C(Cl)Cl)C1 (centres undefined)	-74.2*	u	2.91µM*	u	1.03µM*	u
CCOC(=O)C(c1ccccc1)C(Nc1ccc(Cl)c(Cl)c1)c1ccccn1 (centres undefined)	41.2	-29.9%	9.2µM*	-24.6%	u	-22.4%
Cc1noc(C(C)N2CCN(c3oc(C4CC4)nc3C#N)CC2)n1 (centres undefined)	x	x	x	-20.8%	x	x
Cc1ccc(C23CC4CC(CC(C(=O)O)(C4)C2)C3)cc1C	x	x	x	-33.4%	x	x
C[N+]1(Cc2cccc(F)c2)CCN(/C=C/C(=O)C(F)(F)F)CC1	x	x	x	-16.7%	x	x
CCOc1ccc(CCNc2nc3ccccc3n3cnnc23)cc1OCC	4.9	-13.0%	18.4µM*	11.8%	u	-2.8%
CSc1cccc(CN2CCC(CO)(Cc3cccc(C(F)(F)F)c3)CC2)c1	-96.1*	20.6µM*	16.4µM*	u	u	16.4µM*
NC(=O)CN1C(=O)[C@@H]2CN(C(=O)c3ccccc3)CCN2C1=O	x	x	x	1.5%[176 µM]	x	x
O=C(c1ccc(CS(=O)Cc2cccc(Cl)c2)o1)N1CCN(c2ccc(F)cc2)CC1 (centres undefined)	-11.3	-1.0%	16.4µM*	-21.3%	u	-2.1%
CCOC(=O)c1oc2cccc(OCC(O)CNC(C)C)c2c1C (centres undefined)	-50.1*	u	u	0.0%	20.6µM*	u
Cc1cccc(-n2ncc3c(N4CCC(C)CC4)ncnc32)c1	u	4.3%	u	-23.9%	u	1.2%
COc1ccc(C(c2nnnn2Cc2ccccc2)N2CCN(C(=O)c3ccco3)CC2)cc1 (centres undefined)	-8.3	4.4%	u	20.5%	-20.7%	-1.5%
CCCS(=O)(=O)NCC1Cn2cccc2C(=O)N1Cc1ccccc1 (centres undefined)	x	x	x	25.8%	x	x
CNC(=O)[C@H]1C[C@H](Oc2ccccc2)CN1C(=O)NCc1ccccc1	x	x	x	9.4%	x	x
CN(CCO)C(=O)c1nc(-c2ccc3cc[nH]c3c2)no1	x	x	x	-4.7%	x	x
CCNC(=O)c1ccccc1-c1nc(-c2ccccc2OC)no1	0.0	2.3%	u	0.0%	-22.8%	-0.3%
COc1ccc(-c2oc(NC(=O)CSc3nncn3C)c(C#N)c2-c2ccc(OC)cc2)cc1	-8.2	u	u	33.5%	u	16.4µM*
O=S(=O)(c1ccc(Cl)cc1)c1nc(-c2cccs2)oc1N1CCCCC1	x	x	16.4µM*	-22.0%	u	x
Cc1onc(-c2ccccc2)c1C(=O)OCCOc1ccccc1F	-22.9	-18.9%	u	-8.6%	u	-11.0%
Cc1ccccc1N1CCN(c2ncnc3c2cnn3Cc2ccc(Cl)cc2)CC1	u	-5.2%	13µM*	63.0%	13µM*	-12.1%
CCc1ccc(-c2cc(C(=O)Nc3c(C)n(C)n(-c4ccccc4)c3=O)c3ccccc3n2)s1	-27.8	-19.6%	16.4µM*	u	u	u
Nc1nnc(CC(=O)N/N=C/c2cc([N+](=O)[O-])cc(Br)c2O)s1	5.6	-3.2%	0.7%	15.8µM*	-13.8%	2.3%
CCOc1ccccc1NC(=O)CSc1ncc(S(=O)(=O)c2ccc(C)c(C)c2)c(N)n1	x	x	23.1µM*	-11.9%	u	x
Cc1ccc(CCNC(=O)c2ccc(CNS(=O)(=O)c3ccc(F)cc3)cc2)cc1	x	x	6.51µM*	-17.5%	13µM*	x
SMILES	IL-1B inflam inh	HT1080-NT tox	TDP1 cell noCPT	12-LOX inh	TDP1 cell CPT	HT1080 IDH1KD tx
COc1ccc(CCNC(=O)CCCn2c(=O)c3cccn3c3cccnc32)c(OC)c1	-2.7	24.8%	-21.4%	25.4%	u	3.6%
CC12CCC(C(=O)N(CSC(=S)N/N=C\c3ccccc3)C1=O)C2(C)C (centres undefined)	20.7	3.9%	4.61µM*	0.0%	5.8µM*	-28.3%
COc1ccc(C2NC(=S)N3C(c4ccc(OC)cc4)NC(=S)N23)cc1 (centres undefined)	0.0	11.2%	16.4µM*	u	u	11.3%
COc1ccccc1CN1C(=O)COC[C@@H]1[C@H](O)c1ccc(NC(=O)c2ccccc2)cc1	x	x	x	-14.1%	x	x
CC1CCN(C(=O)CSc2nc(-c3ccc(C(C)C)cc3)no2)CC1	x	x	23.1µM*	-40.0%	20.6µM*	x
Cc1ccc(C)c(N2CCN(C(=O)c3ccc(CS(=O)Cc4cccc(Cl)c4)o3)CC2)c1 (centres undefined)	-74.7*	-23.0%	-14.0%	6.9%	u	-17.4%
Cc1cccc(N2CCN(C(=O)c3ccc4c(c3)c(C)c(C)n4C)CC2)c1C	x	x	u	-21.8%	-20.4%	x
Cc1ccc(CNC(=O)N(C)C2CCc3nn(CC4CC4)c(=O)n3CC2)cc1 (centres undefined)	x	x	x	22.6%	x	x
COc1ccc(-c2nc(NC(=O)C3CC(=O)N(c4ccc5c(c4)OCCO5)C3)sc2C)cc1 (centres undefined)	17.3	u	6.31µM*	-9.9%	6.31µM*	u
